Bioassay records from PubChem BioAssay.
TR SRC2 fluor cs: counter-screen for TRb-SRC2 inhibitors: fluorescence interference | TRb/SRC2 Texas Red total fluorescence interference | Potency, µM (titrated, usually from 106 µM), without a hit: at the top dose fluorescence change, negative = quenching | 280,000 compounds, 0.29% hits; active = well fitted curve in either direction with a large enough effect; inconclusive = small, poorly fitted or top-dose-only effect
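Human TRβ ligand-binding domain (0.6 uM) and Texas Red SRC2 peptide (20 nM) in Tris buffer with 1 uM T3 and 5% DMSO were incubated with pinned compound for 5 hr at ambient temperature. Total fluorescence was computed as S + 2P (555/632 nm).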
GoLoco inh red: blocks human Gai1 binding to RGS12 GoLoco peptide, red readout; P63096; Gai1:RGS12 GoLoco peptide FP, rhodamine, 10 min; Potency, µM (top dose mostly 61.6 µM), without a hit: top-dose activity, negative = inhibition, hits mostly inhibitors; 230,000 compounds, 0.44% hits; active = well fitted inhibition curve with a large enough effect, not every such curve was filed as active; inactive = no such curve, though single readings can be large or run the other way; also: nearly all actives have a fitted effect of over 30% in size
Tau fluor counter: counter-screen for tau fibril formation inhibitors. tau K18 P301L Alexa594 fluorescence, heparin fibrillization. Potency, µM (titrated, usually from 57.7 µM), without a hit: at the highest dose activity change, negative = decrease. 280,000 compounds, 0.93% hits; also: nearly all actives have a fitted effect of over 55% in size
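Human tau K18 P301L (15 uM unlabeled, 0.24 uM Alexa 594-labeled) in 100 mM sodium acetate pH 7 with 20 uM heparin, 6 hr at 37 C. ThT 30 uM added, 1 hr ambient; Alexa 594 FP and total fluorescence read at 555/632 nm.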
Tau ThT inhib: tau fibrillization inhibition (ThT binding). AID 1460. Potency, µM (highest dose often 57.4 µM), without a hit: at the top dose activity, negative = inhibition, most hits filed as inhibitors. 270,000 compounds, 2.1% hits. P10636. recombinant tau K18 P301L (four-repeat tau fragment), heparin-induced fibrillization, ThT fluorescence; also: nearly all actives have a fitted effect of over 55% in size
Target sequence (P10636 561-689 P618L limits assumed): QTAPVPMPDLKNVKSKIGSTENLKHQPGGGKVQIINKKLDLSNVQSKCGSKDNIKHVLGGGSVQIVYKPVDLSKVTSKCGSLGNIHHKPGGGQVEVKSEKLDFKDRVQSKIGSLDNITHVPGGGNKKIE
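In this qHTS, human K18 P301L tau is incubated with compound and heparin for 6 hr at 37 C, and Thioflavin T fluorescence then reports fibril load.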
TRb-SRC2 inh: disrupts binding of human TR beta to SRC2; P10828; TRbeta-SRC2 peptide binding, fluorescence polarization; receptor liganded with 1 µM T3; Potency, µM (doses to about 106 µM), for inactives: top-dose activity change, negative = inhibition, usual class: inhibitors; 280,000 compounds, 0.065% hits; AID 1469;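 also: plate controls were bound peptide for no effect and peptide without receptor for full effect; nearly all actives have a fitted effect of over 50% in size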
Target sequence (P10828 whole entry, looked up): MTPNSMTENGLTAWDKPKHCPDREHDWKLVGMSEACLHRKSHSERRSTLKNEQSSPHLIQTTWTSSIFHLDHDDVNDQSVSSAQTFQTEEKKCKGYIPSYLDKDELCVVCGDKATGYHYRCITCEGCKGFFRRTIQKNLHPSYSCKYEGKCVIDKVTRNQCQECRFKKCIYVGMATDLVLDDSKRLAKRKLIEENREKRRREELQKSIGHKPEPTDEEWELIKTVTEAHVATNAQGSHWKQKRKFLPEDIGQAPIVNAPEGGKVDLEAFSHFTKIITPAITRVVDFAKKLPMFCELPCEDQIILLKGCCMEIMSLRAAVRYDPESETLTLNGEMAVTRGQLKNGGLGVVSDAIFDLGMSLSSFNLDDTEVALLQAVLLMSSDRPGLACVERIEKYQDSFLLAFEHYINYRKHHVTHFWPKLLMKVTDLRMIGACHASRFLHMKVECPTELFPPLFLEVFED
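Each compound concentration gave % activity, normalized to unbound and bound Texas Red SRC2 controls, from polarization read after 5 hr ambient incubation with T3-loaded human TRb LBD.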
Tau FP inhib: inhibitors of human tau fibril formation; AID 1468; Potency, µM (top dose mostly 57.7 µM), inactives show at the highest dose activity, negative = inhibition, most hits filed as inhibitors; K18 P301L tau heparin fibrillization, Alexa594 FP, 6 h; 280,000 compounds, 0.39% hits; also: nearly all actives have a fitted effect of over 55% in size
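Human K18 P301L fragment (15 uM unlabeled plus 0.24 uM Alexa 594-labeled) in 100 mM sodium acetate pH 7 with compound, aggregation induced by 20 uM heparin for 6 hr at 37 C. ThT (30 uM) added for 1 hr, then Alexa 594 FP read.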
An asterisk follows results filed as active; ? = inconclusive; nt = not tested or not shown; ! = a repeat was not active; [ ] = remark or other dose. This is a sample that favours compounds with a hit; in the whole collection about 3.2% have one here. Unless noted, calls follow the shape of the dose curve; as a rule, active = well fitted curve in the direction sought with a large enough effect; inconclusive = small, poorly fitted or top-dose-only effect, or another doubt; inactive = no such curve, though single readings can be large; an effect the other way counts as inactive or inconclusive. Unless noted, % is scaled to controls: 0 for no effect and ±100 for the full control effect; potency is read from the fitted curve at half-maximal effect.

SMILES	TR SRC2 fluor cs	GoLoco inh red	Tau fluor counter	Tau ThT inhib	TRb-SRC2 inh	Tau FP inhib
N#CC1=C(N)OC2=C(C(=O)CCC2)[C@]12C(=O)N(CC(N)=O)c1ccccc12	-1%	nt	-3%	-6%	5%	0%
NC(=O)[C@H]1CCCN1C(=O)[C@H](Cc1cnc[nH]1)NC(=O)[C@@H]1CCC(=O)N1	?	nt	nt	nt	3%	nt
COc1ccc(N=C2NC(=O)/C(=C/c3ccc(O)c(OC)c3)S2)cc1	-14%	2%	?	3.5µM*	4%	4%
O=C(N/N=C/c1ccc2c(c1)OCO2)c1ccccn1	0%	4%	-1%	-14%	-3%	-8%
CCCCC1=CC2=CC(=O)C(C)(OC(=O)CCc3ccccc3)C(=O)C2=CO1 (configuration not stated)	-1%	-35%	?	25µM*!	4%	?
COc1ccc(N2CCN(c3csc4ccc(Cl)cc4c3=O)CC2)cc1	0%	nt	-22%	6.3µM*	10%	4%
O=C(/C=C/c1ccc(/C=C/C(=O)Nc2ccc(C3=NCCN3)cc2)cc1)Nc1ccc(C2=NCCN2)cc1	-12%	nt	nt	nt	3%	nt
CN1C=CC(=C2C=CN(C)C=C2)C=C1	-25%	nt	nt	nt	-3%	nt
COc1ccc(Nc2cc(C(=O)NCCCN3CCN(C)CC3)c3ccccc3n2)c(OC)c1	-2%	-1%	-27%	?	7%	12%
Cc1ccccc1Nc1cc(C(=O)NCCCN2CCN(c3cccc(Cl)c3)CC2)c2ccccc2n1	-4%	nt	?	?	-1%	-15%
CCCC(=O)N(C1CC(C)C(C#N)(C#N)C1(C#N)C#N)N(C)C (configuration not stated)	1%	11µM*	-1%	?	10%	?
CC(C)c1ccc(/C=C(\C#N)c2nc(-c3ccc(O)cc3)cs2)cc1	-72%	nt	8.9µM*[quencher]	7.9µM*	-18%	13µM*
COc1cccc(NS(=O)(=O)c2ccc3[nH]cc(C(=O)NCCC(C)C)c(=O)c3c2)c1	-1%	14%	?	2%	-14%	?
CS(=O)(=O)c1ccc2nc(NC(=O)c3ccc(NS(=O)(=O)c4ccc(F)c(F)c4)cc3)sc2c1	-6%	4%	?	nt	16%	?
Cc1ccc(NS(=O)(=O)c2ccc3nc(-c4ccccc4)[nH]c3c2)c(Br)c1	0%	nt	?	8%	4%	?
Cc1nnc(C)n1N1C(=O)c2cccc3cccc(c23)C1=O	-3%	9%	-1%	5%	7%	-4%
CCOc1ccc(C=C2SC(=O)N(CCN)C2=O)cc1	1%	nt	nt	nt	-7%	nt
O=C(Cn1c(=O)ccc2cc(S(=O)(=O)N3CCCC3)ccc21)Nc1ccc(Cl)cc1	-2%	nt	?	10%	2%	?
COc1cc(-c2nc(Cn3nnc(C(=O)Nc4ccccc4)c3C)c(C)o2)cc(OC)c1OC	-15%	nt	-22%	?	-4%	1%
O=c1oc2ccccc2cc1-c1csc(NN=C2CCCCC2)n1	-10%	8%	25µM*[quencher]	?	-12%	-9%
Cc1cc(N2CCC(C)CC2)nc2ccc(NC(=O)/C=C/c3cccc(Cl)c3)cc12	9%	nt	14µM*[quencher]	6.3µM*	17%	24%
CCCOc1ccc(Oc2nc(NCC(C)C)nc(N3CCOCC3)n2)nn1	1%	nt	7%	9%	-2%	-4%
Cn1cc(C(=O)N/N=C/c2ccc(Br)c([N+](=O)[O-])c2)c2ccccc21	-2%	1%	14µM*[quencher]	nt	-2%	?
CCOC(=O)CSc1nc2cc(OCC)ccc2cc1C#N	-4%	75%	-23%	16µM*	0%	0%
O=C1CCCC/C1=C\Nc1ccc(O)cc1	?	-28%	?	16µM*	45µM*	?
SMILES	TR SRC2 fluor cs	GoLoco inh red	Tau fluor counter	Tau ThT inhib	TRb-SRC2 inh	Tau FP inhib
CCCN1C/C(=C/c2ccc3c(c2)OCO3)C(=O)/C(=C/c2ccc3c(c2)OCO3)C1	-1%	0%	-22%	22µM*	-4%	?
COc1cc(OC)c(NC(=O)Nc2cc(C)on2)cc1Cl	-5%	nt	nt	nt	7%	nt
COc1cccc(=O)c2c(C)n(CC(=O)c3ccccc3)c(C)c12	-1%	40%	?	14µM*	4%	9%
Cc1noc(C)c1-c1ccc2ncnc(NCc3ccccc3Cl)c2c1	1%	nt	nt	nt	-5%	nt
O=C(CSc1ncnc2c(-c3ccc(Cl)cc3)nsc12)c1ccccc1	3%	27%	?	18µM*	-4%	?
CN(C)c1ccc(/C=C2/C=C(c3ccc4c(c3)CCCC4)OC2=O)cc1	-1%	44%	?	3.2µM*	0%	?
CCOC(=O)c1[nH]c2ccccc2c1NC(=O)c1ccc(OCC)cc1	-1%	nt	-27%	-4%	-7%	-2%
Oc1[nH]c2ccccc2c1N=NC(=S)NCCc1ccccc1	-5%	3%	13µM*[quencher]	14µM*	-8%	?
Cc1cc(C)cc(NC2=C(c3ccccc3)C(=O)c3ccccc32)c1	-5%	nt	7.9µM*[quencher]	?	-4%	4%
COc1cc2c(cc1OC)[C@@H]1C(=O)c3ccc4c(c3O[C@@H]1CO2)C=CC(C)(C)O4	0%	3%	?	?	-1%	5%
CCc1nnc(NC(=O)c2sc3nc4cc(C)ccc4cc3c2N)s1	-7%	23%	?	2µM*	8%	-5%
COc1nc(Cl)cn(-c2ccc(C)cc2)c1=O	-3%	-1%	4%	5%	-5%	-2%
CC(=O)O[C@H]1C[C@@]2(C)[C@H](C[C@@H](O)[C@H]3[C@@]4(C)CC[C@@H](O)[C@@H](C)[C@H]4CC[C@@]32C)C1=C(CCC=C(C)C)C(=O)O	0%	1%[21.6 µM]	nt	nt	-6%	nt
OC(COc1ccccc1)Cn1c2ccccc2c2ccccc21 (configuration not stated)	1%	2%	?	-11%	4%	?
